Bioassay records (PubChem)
MazEF act: increases E. coli MazEF RNase cleavage of RNA | P0AE70 | FAM/BHQ RNA-DNA oligo cleavage fluorescence, 5 h | activation, % at 20 µM | 350,000 tested, 0.32% active | AID 504720; in the data active = activation above about 50%
Target sequence (P0AE70 whole entry, looked up): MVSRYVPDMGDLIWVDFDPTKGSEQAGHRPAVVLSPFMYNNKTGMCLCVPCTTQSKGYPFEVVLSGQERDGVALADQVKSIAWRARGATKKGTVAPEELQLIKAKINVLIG
BoNT A protease: BoNT A light chain protease inhibition | multiplex microsphere protease substrate cleavage, flow cytometry | inhibition, % at 10 µM | 360,000 tested, 0.17% active | AID 588499; note: plate controls were buffer without enzyme for full effect and enzyme alone for no effect
BoNT F protease: BoNT F light chain protease inhibition; Multiplex microsphere protease cleavage assay, flow cytometry; 360,000 tested, 0.22% active; inhibition, % at 10 µM; in the data active = inhibition above about 35%, passing the limit was not always enough; inconclusive = no clear call, values can overlap the other calls; note: plate controls were buffer without enzyme for full effect and enzyme alone for no effect
Bead autofluor: counter-screen for toxin protease inhibitors: compound fluorescence | compound autofluorescence counterscreen, microsphere flow cytometry; active compounds read high | fluorescence intensity (test concentration not listed) | 360,000 tested, 3.1% active | AID 624483; in the data active = fluorescence intensity above about 16000; inconclusive = no clear call, values can overlap the other calls
Anthrax LF inh2: blocks Bacillus anthracis lethal factor protease; 360,000 tested, 0.12% active; multiplex microsphere protease cleavage assay, LF; AID 588501; inhibition, % at 10 µM; note: plate controls were buffer without enzyme for full effect and enzyme alone for no effect
An asterisk follows results filed as active; u = inconclusive; x = no result shown. Sampled rows, rich in hits. Any-hit rate of the full collection: about 3.7%. Cut-off read from the data, not from the text of the source, unless noted: active = inhibition above about 30%; inconclusive = no clear call, values can overlap the other calls; inactive = below that.

SMILES	MazEF act	BoNT A protease	BoNT F protease	Bead autofluor	Anthrax LF inh2
CCc1c(C(=O)Nc2ncn(Cc3cccc(C)c3)n2)csc1C	5	u	0	16518*	-6
O=c1[nH]c2ccccc2nc1/C=C/c1ccc(F)cc1	849*	8	-8	5620	-1
O=c1sc(Nc2ccccc2)nc2ccsc12	3	u	0	19370*	-5
CSc1nnc(-c2cccs2)n1-c1ccccc1	-16	8	9	20664*	1
COc1ccc(OCC(=O)N2CCN(C(=O)c3cccc4ccccc34)CC2)cc1	1	3	5	21547*	1
Cn1cccc1-c1nc2ccccc2[nH]1	3	u	u	3672	-11
CCn1nccc1C(=O)Nc1cc(Cl)ccc1Cl	1	0	-4	2934	-2
CC(=O)Oc1ccc2cc(-c3nc4ccccc4n3C)c(=O)oc2c1	1	1	7	5799	0
COc1ccc(-n2nc(C(=O)NCC(=O)N3CCN(c4ccccn4)CC3)c3ccccc3c2=O)cc1	6	u	0	22175*	-2
CCCCNS(=O)(=O)c1ccc(OCC(=O)OC)cc1	6	-1	-16	2701	1
CC(C)[C@H](N[C@@H](C)c1ccccc1)c1c(O)ccc2ccccc12	-3	-2	-23	3765	-4
CCOc1ccccc1-n1c(SCC(=O)Nc2ccccc2C(=O)O)nc2ccccc2c1=O	7	-2	-2	4471	-5
COCCN1C(=O)COc2ccccc2C1C(=O)NC1CCCCC1 (stereo not given)	x	1	10	5593	3
O=C(c1ccccc1F)c1cn(CC(=O)N2CCCCC2)c2ccccc12	0	-10	-15	24432*	-2
Cc1ccc(NC(=O)COc2nc(C)cs2)cc1	-1	-1	-2	16659*	-1
COc1ccccc1CNC(=O)c1cnccn1	-1	-3	-4	17158*	-6
COc1ccc(-c2cn3cccnc3n2)cc1NC(=O)CC(C)C	5	0	0	7719	-2
CCC(CC)NCc1ccc(OC)cc1OC	1	-1	-4	22992*	2
CCC(=O)NCCC(c1ccco1)c1ccccc1OC (stereo not given)	4	2	14	4656	2
COc1ccc(-c2ccnc3nc(N4CCOCC4)nn23)cc1	0	3	5	15325	1
O=C(COC(=O)c1cc(=O)[nH]c2ccccc12)NCCc1ccccc1	3	0	2	4234	0
COCCNC(=S)Nc1ccc(N2CCOCC2)c(S(=O)(=O)Nc2ccccc2OC)c1	8	0	-6	3527	-2
CC(OC(=O)Cc1c[nH]c2ccccc12)C(=O)N(C)c1ccccc1 (stereo not given)	-1	-1	-12	4503	-1
CN(CCO)c1cccc2c1S(=O)(=O)N[C@@H](Cc1ccccc1)CO2	x	0	-9	4258	-8
Cc1ccc(C(=O)O)cc1NC(=O)C1CCN(S(=O)(=O)c2ccc3c(c2)OCCO3)CC1	5	0	-3	4190	2
SMILES	MazEF act	BoNT A protease	BoNT F protease	Bead autofluor	Anthrax LF inh2
CC(C)COc1ccc(-c2nnc(-c3ccncc3)o2)cc1	5	-4	-11	17655*	-2
CCOC(=O)c1[nH]c(C)c(C(=O)C(C)C)c1C	5	-2	-2	16910*	-2
COc1ccc(C(O)c2ncc(-c3ccccc3C)[nH]2)cc1F (stereo not given)	x	0	3	2940	-6
Cc1ccc(S(=O)(=O)NC2(C(=O)O)CCCC2)cc1	9	0	-1	3815	2
Cn1c(O)c(/C=C2\C=Nc3ccccc32)c(=O)n(C)c1=O	141*	-1	-4	3531	-9
O=C1C(c2ccc(F)cc2)N(CC2COc3ccccc3O2)C(=O)CN1C1CCCCC1 (stereo not given)	0	0	8	10837	-3
COc1ccc(C(=O)CSc2nnc(-c3cccnc3)n2Cc2ccco2)cc1	0	0	4	10586	-6
Cc1ccc(C)c(NC(=O)C2CCC(C)(C(=O)O)C2(C)C)c1 (stereo not given)	5	-4	-6	24078*	-1
CCOC(=O)N1CCN(C(=O)CSCC(=O)Nc2nc(-c3ccc4c(c3)OCO4)cs2)CC1	-2	2	2	19205*	-6
Cc1noc(C)c1S(=O)(=O)N(CC(=O)NC(C)c1ccccc1)c1ccc(C(C)C)cc1 (stereo not given)	-1	-2	-8	5958	-3
COC(=O)c1ccccc1N=Nc1c(C)n[nH]c1C	6	u	u	3621	9
CC(C)CN(C(=O)CSc1nc2ccccc2o1)c1c(N)n(Cc2ccccc2)c(=O)[nH]c1=O	-14	-1	2	3874	2
CN(C)c1ccc(N/C=C/C(=O)c2ccccc2)cc1	154*	0	-1	10385	-5
CC1(C)C(c2cccs2)=[N+]([O-])C2(CCCCC/C2=N\O)N1O (stereo not given)	11	-2	-4	24784*	-1
c1ccc(N/N=C(\Cc2nc3ccccc3[nH]2)c2ccccc2)cc1	22	-1	-13	2144	-5
CC(=O)Nc1cccc(N2CCCC2=O)c1	1	-6	-8	25393*	0
Cc1cccc(OCc2nc(-c3nonc3N)no2)c1C	0	u	-3	22795*	-1
Cc1ccc(-n2c(=O)cc(NCc3cccnc3)[nH]c2=O)cc1	2	2	2	21543*	0
CCCn1c(SCc2nc(-c3cccs3)no2)nnc1-c1ccncc1	1	-3	-5	21415*	0
COC(=O)NNC(=O)/C=C/c1ccccc1	-1	0	-4	2368	1
CC(=O)c1cccc(-c2ccnc3c2CC(C(=O)NCc2ccccc2)O3)c1 (stereo not given)	x	0	-2	4009	-8
NS(=O)(=O)c1ccc(-c2ccc(C=NC3CCS(=O)(=O)C3)o2)cc1 (stereo not given)	6	0	-7	10884	1
COc1ccc([N+](=O)[O-])cc1NS(=O)(=O)c1cccc(C(=O)OC2CCOC2=O)c1 (stereo not given)	6	-1	-8	2942	-3
CCOc1ccc(OCCC(=O)OCC(=O)NC2CCCC2)cc1	3	x	x	x	x
COc1ccc(-n2nc3c(N4CCC(C(=O)NCc5ccccc5C)CC4)nnc(C)c3c2C)cc1	-7	3	22	8875	7
O=C(NC1CCCC1)C(c1ccco1)N(Cc1ccccc1)C(=O)c1csnn1 (stereo not given)	-3	u	-2	20226*	-1
O=C(COc1ccc(Br)cc1)Nc1ccccc1N1CCCC1	-7	0	-3	2471	1
